Screens deposited in PubChem by National Center for Advancing Translational Sciences (NCATS).
LASV entry inh: inhibitors of Lassa virus binding or cell entry; hit rate 1.2% among 300,000; Potency, µM (titrated, usually from 37.9 µM), for the others: at the top dose activity change, negative = inhibition, hits mostly inhibitors; Lassa virus pseudotype entry inhibition, cell reporter; AID 540256; calls by dose curve; tested in HEK293 cells; also: potency is read from the fitted curve at half-maximal effect; % is scaled to controls: 0 for no effect and ±100 for the full control effect; nearly all actives have a fitted effect of over 50% in size
FMDV antiviral: blocks foot and mouth disease virus. FMDV antiviral cell-based qHTS. hit rate 1.2% among 410,000. Potency, µM (titrated, usually from 57.9 µM), for inactives: top-dose activity change, negative = inhibition, most hits filed as inhibitors. AID 1159524; calls by dose curve; tested in HEK293T cells; also: read-out not given here; potency is read from the fitted curve at half-maximal effect; % is scaled to controls: 0 for no effect and ±100 for the full control effect; nearly all actives have a fitted effect of over 45% in size
Shiga inhibitor: inhibitors of Shiga toxin in Vero cells; Vero cells, Shiga toxin protein synthesis inhibition reporter; inhibition, % at 38.7 µM; hit rate 9.2% among 290,000; AID 2315; in the data active = inhibition mostly above about 28%, no sharp cut-off; inactive = mostly below about 43%; also: 0% is about no effect
MARV entry inh: blocks Marburg virus binding to or entry into cells; Potency, µM (titrated, usually from 37.8 µM), for the others: at the highest dose activity change, negative = inhibition, most hits filed as inhibitors; hit rate 1.8% among 300,000; Marburg virus pseudotyped entry inhibition, cell reporter; calls by dose curve; tested in HEK293 cells; also: potency is read from the fitted curve at half-maximal effect; % is scaled to controls: 0 for no effect and ±100 for the full control effect
HCV inh: blocks hepatitis C virus; Potency, µM (highest dose often 41.8 µM), for the others: at the highest dose activity change, negative = inhibition, actives largely listed as inhibitors; Huh7.5.1 HCVcc-Cre infection, luciferase reporter, 44 h; hit rate 3.4% among 340,000; active = well fitted inhibition curve with a large enough effect; inconclusive = small, poorly fitted or top-dose-only effect, or another doubt; inactive = no such curve, though single readings can be large or run the other way; also: potency is read from the fitted curve at half-maximal effect; % is scaled to controls: 0 for no effect and ±100 for the full control effect
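After 44 h co-culture of compound, cells and HCVcc-Cre (~0.5 moi), substrate is added for 15 min at room temperature and luciferase measured over 15 sec. Cells were seeded at 1,000/well and pre-cultured 4 h.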
CHX counter: counter-screen hit for Shiga toxin inhibitors, cycloheximide | max response, % | AID 2314 | hit rate 12% among 300,000 | cell reporter, cycloheximide protein synthesis inhibition counterscreen; in the data active = max response mostly above about 13%, no sharp cut-off; inactive = mostly below about 14%; also: read at 38.3 µM for the half of the compounds with a filed dose; 0% is about no effect
Starred values were filed as active, the others as inactive; ? = inconclusive; / = not tested or not shown; + = active, no number; [ ] = another dose, or the depositor's remark. The list is not random: actives were taken first. Their share in the collection is about 13%.

SMILES	LASV entry inh	FMDV antiviral	Shiga inhibitor	MARV entry inh	HCV inh	CHX counter
CN(Cc1ccccc1)C(=O)CCC(=O)N(C)Cc1ccccc1	6%	24%	113*	-17%	4%	32*
CC1CCN(Cc2nnc(-c3cccc(Br)c3)o2)CC1	-5%[46.1 µM]	24%	32*	5%[46.1 µM]	12%	34*
CCc1ccc(C(=O)NNC(=O)c2ccc3c(=O)n4c(nc3c2)CCC4)cc1	-3%	-5%	-10	13%	10%	-2
Cc1ccc(NC(=S)NCC2CCCO2)cc1C (stereo not given)	-11%	23%	12	0%	-14%	9
CC(=O)N1CCN(CC(=O)Nc2ccccc2C(=O)Nc2ccccc2)CC1	/	-16%	/	/	17%	/
CCc1ccc(NC(=O)Nc2ccc3c(c2)CCC3)cc1	28%[46.1 µM]	13%	62*	?	-3%	32*
CC1(C)N=C(N)N=C(N)N1c1ccccc1	?	-15%	-5	?	?	-4
Cc1ccc(S(=O)(=O)c2ncccc2[N+](=O)[O-])cc1	/	20µM*	8	/	?	15
Cc1cc(NC(=O)/C=C/c2ccccc2Cl)no1	14%	23%	67*	4%	18%	23*
CCCCCOc1ccc(CSCCNC(=S)Nc2ccccc2)cc1	-16%	25%	62	3%	?	24*
COc1ccccc1-n1c(C)c2c(OC)cccc(=O)c2c1C	5%	0%	9	9%	-8%	12
CC1CCc2nc(NC(=O)Cc3ccc(Cl)cc3)sc2C1 (stereo not given)	7%[46.1 µM]	18%	/	3%[46.1 µM]	/	/
Cc1cc(=O)[nH]c(NN=C2C3CC4CC(C3)CC2C4)n1	/	-13%	27	/	5%	18*
O=C(NCc1cccnc1)c1ccc(N2CCOCC2)c([N+](=O)[O-])c1	-1%	?	-15	-11%	-3%	-2
O=C(/C=C\c1ccc(O)cc1)c1ccc(O)cc1O	/	/	/	10µM*	/	/
N/C(=N\OC(=O)C1CCCCC1)c1cccnc1	21%	31%	22	23%	10%	15
CN(C)CCNC(=S)Nc1ccc(Cl)cc1Cl	10%	35%	30	?	10%	23*
Cc1ccc(-c2csc(N=C(N)N)n2)c(C)c1	3%	-8%	37*	?	12%	36*
Cc1ccc(NC(=O)C2CCCN(S(=O)(=O)c3cccc4nonc34)C2)cc1 (stereo not given)	0%	-10%	-7	13%[46.1 µM]	4%	-1
Cc1ccc(N(CC(=O)NCCc2ccc(F)cc2)S(=O)(=O)c2ccc(Cl)c([N+](=O)[O-])c2)c(C)c1	23µM*	?	-10	?	10µM*	-8
COC(=O)CCc1c(C)nn(-c2ccccc2)c1C	?	32%	64*	5%	5%	25*
COc1cccc(CNC(=O)C2CCC(CNc3nc(=S)[nH]c4ccccc34)CC2)c1 (stereo not given)	/	-11%	-17	-7%[46.1 µM]	2µM*	-11
CC(=C/c1ccc(C(C)C)cc1)/C=N/NC(=O)c1ccncc1	?	-25%	84*	2%	?	36*
O=C(COC(=O)C1=COCCO1)NC1CCCCCCC1	2%[46.1 µM]	30%	46*	15%[46.1 µM]	17%	29*
COc1ccc(-c2noc(CCCOc3ccc(Cl)cc3Cl)n2)cc1	?	-11%	-10	-5%	3%	-1
SMILES	LASV entry inh	FMDV antiviral	Shiga inhibitor	MARV entry inh	HCV inh	CHX counter
O=C(NCc1ccc2c(c1)OCO2)c1ccncc1	?	3%	-5	29%	25%	-2
Cc1cccc(NC(=O)C2CCCN(S(=O)(=O)c3ccc4[nH]c(=O)ccc4c3)C2)n1 (stereo not given)	?	-25%	17	-1%[46.1 µM]	?	-2
COc1ccc(/C=N/Nc2cc(C)nc3ccc(OC)cc23)c(OC)c1	?	?	14	?	10µM*	-1
CCOc1ccc(NC(=O)c2ccc(CN3CCc4ccccc4C3)cc2)cc1	-11%[46.1 µM]	?	2	?	2µM*	1
CCOC(=O)c1c(C)nc2ccccn12	10%	-20%	19	10%	-1%	1
O=C(c1cc2c(s1)CCCCC2)N1CCN(c2ncccn2)CC1	13%	11%	19	-17%	?	9
O=S(=O)(CCN1CCN(c2ccccc2O)CC1)c1ccc(Cl)cc1	/	-29%	/	/	/	/
CCN(CC)S(=O)(=O)c1ccc(S(=O)(=O)Nc2cc3c(cc2C(C)=O)OCO3)cc1	-1%	/	-13	4%	?	-9
CCOC1(C(F)(F)F)NC(=O)N(Cc2ccc(OC)cc2)C1=O (stereo not given)	-9%	-10%	-24	13%	5%	-2
O=C(OCc1csc(-c2ccccc2)n1)c1cccs1	7%	-25%	49*	?	-2%	34*
Cc1ccc(C)c(N2CN(Cc3cccnc3)CNC2=S)c1	-13%	-16%	-1	4%	10%	-1
CCc1cc(=O)oc2cc(C)c3c(C)coc3c12	14%	3%	-9	?	11µM*	-1
CCc1ccc(/C=N/NC(=O)c2c[nH]c3ccccc23)s1	?	40%	91*	21%	?	49*
CCCn1c(=O)c(C(=O)NCCc2ccccc2)c(O)c2ccccc21	11%[46.1 µM]	15%	50	?	-20%	11
CC(C)(C)C(=O)Nc1ccc(N2CCN(S(C)(=O)=O)CC2)cc1	?	14%	14	10%[46.1 µM]	18%	20
O=C(Nc1cccc(-c2csc(-c3ccccc3)n2)c1)c1cccs1	?	/	19	?	10µM*	7
O=C(CS)Nc1ccc2ccccc2c1	2%	14%	49	20%[46.1 µM]	?	15
O=C(O)c1cccc(Nc2nc(N3CCOCC3)nc(N3CCOCC3)n2)c1	13%	17%	-9	30%	11%	-3
CC1CCc2sc(NC(=S)NC(=O)c3ccccc3)c(C#N)c2C1 (stereo not given)	10%	46%	+	?	?	26*
Cc1ccc(NC(=O)c2ccc3c(=O)n4c(nc3c2)CCC4)cc1F	/	-7%	/	/	?	/
O=C(c1cc(-c2ccccc2)on1)N1CCCc2ccccc21	/	33%	61*	/	5%	50*
COc1cc(NC(=O)c2nc3nc(C)cc(C(F)F)n3n2)c(OC)cc1Cl	5%[46.1 µM]	-11%	/	?	/	/
C(=NOCc1ccccc1)c1cccnc1	21%	69%	/	?	-1%	/
CC(/C=N/NC(=O)Cn1nccc1C)=C\c1ccc(C(C)C)cc1	3%	-25%	43*	5%	4%	42*
CN(Cc1ccccc1)C(=O)CCC1CCN(C(=O)CCC(F)(F)F)CC1	?	0%	/	0%	1%	32*
O=C(O)CCCC(=O)Nc1cccc(-c2nc3ccccc3[nH]2)c1	13%	17%	-14	11%	18%	-3
NC(Cc1c[nH]c2ccccc12)C(=O)Nc1ccccc1 (stereo not given)	/	-1%	/	/	-6%	/
